Results taken from ChEMBL document CHEMBL4513216, “Probing the Open Global Health Chemical Diversity Library for Multistage-Active Starting Points for Next-Generation Antimalarials” (ACS Infect Dis, 2020).
Out of some 69,000 compounds screened, about 8,600 (12%) showed an effect of 50% or more. The entries come from a sample that favours strong results as a whole.

Each compound was assayed on Plasmodium berghei (assay: Screen against P. berghei liver stage (PbLuc), transformed with Luciferase, at 10uM). Settings: tested at 10 uM.
Assay type: functional, HepG2

| SMILES | INHIBITION [%] |
| --- | --- |
| Cc1ncsc1CN1C[C@@H](O)[C@](O)(CNC(=O)c2ccccn2)C1 | 18.9 |
| Cc1cccc(N(CCC(N)=O)C(=O)c2ccnc(C)n2)c1 | 50.5 |
| Cc1[nH]ccc1C(=O)N1CCCC(c2ccc(C(=O)O)cc2)C1 (configuration not stated) | 2.7 |
| c1cc(CN2CCO[C@H]3[C@H](OCCN4CCCC4)CC[C@@H]32)co1 | 48 |
| CCC(=O)NC1CCCN(C(=O)Nc2cc(-c3ccccc3)on2)C1 (configuration not stated) | 52.6 |
| CSCC(CCO)NC(=O)c1cccc(C)c1Cl (configuration not stated) | 54.1 |
| Cc1ncc2c(n1)CN(CCCOc1ccc(C#N)cc1)CC2 | 19.2 |
| CC1(c2nccs2)CCN(C(=O)CC2CCOCC2)CC1 | -1.25 |
| OCC1(O)CCN(c2ccnc3c(C(F)(F)F)cccc23)CC1 | 17.5 |
| CN(C)c1cc(CNC(=O)Nc2ccc(C#N)cc2)ccn1 | 22.1 |
| COC(C)(CNS(=O)(=O)c1cnn(C)c1)c1ccccc1F (configuration not stated) | -19.1 |
| Cc1cccc(CN2CCO[C@H]3[C@@H](OCc4ccncc4)CC[C@@H]32)n1 | 85.6 |
| COc1ccc(-c2nnc(SCC(=O)NCC(C)C)[nH]2)c(OC)c1 | -30.8 |
| CN1CCN(C(=O)c2cc(NC(=O)c3ccccc3)n(C)n2)CC1 | 46.6 |
| Cc1nn(C)c(N(C)C)c1CNCc1cccnc1OC(C)C | 19.6 |
| CCC(C)(N)c1nc(=O)c(C)c(C)[nH]1 (configuration not stated) | 43.6 |
| CNC(=O)CCS(=O)(=O)Cc1nnnn1-c1ccccc1 | 31.2 |
| Cn1ncc2c(=O)[nH]c(CN3CCc4ccccc4C3)nc21 | 40 |
| CN(CCCOc1ccccc1Cl)C(=O)CN1CCNC1=O | 17 |
| CC(C(=O)Nc1ccc2ccccc2c1)N1CCC(n2ccnc2)CC1 (configuration not stated) | 48.8 |
| Cn1cc(C2CC(=O)NC23CCN(C(=O)C2CC=CC2)CC3)cn1 (configuration not stated) | -61.6 |
| CCc1cnc(CCNC(C)CC(=O)Nc2cccc(C)c2C)s1 (configuration not stated) | 15.6 |

| SMILES | INHIBITION [%] |
| --- | --- |
| CCN1CCN(C2CCN(Cc3noc(C4CC4)n3)CC2)C1=O | 35.9 |
| CC(C)c1nc(C2CCCN2CC(=O)Nc2cccnc2)no1 (configuration not stated) | -17.6 |
| CCC(CO)N(C/C(C)=C/c1ccco1)Cc1ccsc1 (configuration not stated) | 42.3 |
| O=C(CCc1cccs1)N1CCc2[nH]nc(COc3ccccc3)c2C1 | 36.7 |
| O=C(c1cnccn1)N1CC[C@H]2[C@H]1CCN2S(=O)(=O)C1CC1 | 71 |
| COCC1CN(c2ccc(C)nn2)Cc2cnn(CC3CCOCC3)c21 (configuration not stated) | 13.6 |
| CCOc1ccccc1OCCN(C)Cc1nccn1C | 20.5 |
| Cc1cccc2nc(CN3CCCC3Cn3cccn3)cn12 (configuration not stated) | 19.4 |
| CCC(CNC(=O)CCn1cncn1)N1CCc2ccccc2C1 (configuration not stated) | -19.5 |
| CCC(CO)N(Cc1ccsc1)Cc1c(C)nn(C)c1Cl (configuration not stated) | 27.7 |
| Cc1ccccc1NC(=O)NCC(C)(O)c1cccs1 (configuration not stated) | 48.8 |
| O=C(O)CCc1cc2n(n1)CCCN(C(=O)c1ccc(Cl)s1)C2 | 51.5 |
| c1cc2c(cc1Cn1cc(C3CCOC3)nn1)OCO2 (configuration not stated) | 17.6 |
| COc1ccc(COCC(O)CSc2ccc(NC(C)=O)cc2)cc1 (configuration not stated) | 5.75 |
| CN1CCN([C@H]2COC[C@@H]3CN(Cc4cccnc4)C[C@@H]32)CC1 | 57.9 |
| O=C(NC1CC1)c1cn(C2CCN(c3cc(C4CC4)ncn3)CC2)nn1 | 39.3 |
| COc1cc(C)ccc1OCCC(=O)N1CCC(C(N)=O)C1 (configuration not stated) | -24.9 |
| CC(C)[C@@H]1CN(C(=O)c2ccsc2)C[C@H]1C(=O)O | 30.9 |
| Cc1ccc(S(=O)(=O)NCC(C)(C)N)c(F)c1 | 8.51 |
| COc1ccccc1OC1CCN(c2ccncc2)CC1 | -2.93 |
| Cn1ncc2c(NC3CCSC3)nc(-c3ccncc3)nc21 (configuration not stated) | 61.6 |
| CC(C)C1CN(C(=O)c2cn3ccccc3n2)CCCN1CC1CC1 (configuration not stated) | 47.6 |

| SMILES | INHIBITION [%] |
| --- | --- |
| COc1ccc2c3c1CN(C(C)=O)CC3=CC(C)(C)CO2 | 52.5 |
| Cc1cccc(CN2Cc3nccn3CC(CN3CCOCC3)C2)c1 (configuration not stated) | 43.9 |
| Cc1nc(N2CC[C@@H](NC(=O)c3cnccn3)[C@H](O)C2)c2ccsc2n1 | 85.1 |
| CC(C1CCN(Cc2ccc(OC(F)F)cc2)CC1)N1CCOCC1 (configuration not stated) | 33.7 |
| Cc1noc(C)c1CN1CCn2cc(CN3CCCC3)nc2C1 | -15.2 |
| Cc1cnc(NC(=O)C(C)n2ccc(C(F)(F)F)n2)s1 (configuration not stated) | 49.1 |
| COc1ncc(-c2nccn2CCN(C)C)cn1 | -13.2 |
| CO[C@@H]1CCN(Cc2nccn2C)[C@H]1Cc1cccnc1 | 32.2 |
| Cc1cc2[nH]c(O)nc2cc1NCc1ccc(F)cc1 | -5.64 |
| Cc1cc(N2CCC(N(C)C(=O)c3ccccc3)CC2)nc(C)n1 | 2.3 |
| CC(c1nc(C2CC2)no1)N1CCN(CC(=O)N2CCOCC2)CC1 (configuration not stated) | 10.7 |
| CCc1nnc(SCC(=O)N2C[C@H]3CC[C@@H](C2)N(CC=C(C)C)C3)[nH]1 | 26.7 |
| COC(=O)N1CC[C@@]2(O)CCCC[C@H]2[C@@H]1c1ccc2c(c1)OCO2 | 42.3 |
| Cc1ncsc1CCC(=O)NCc1csc(N2CCCC2)n1 | -20.8 |
| Clc1ccc(CNc2ccc(Cl)cn2)cc1 | -151 |
| CCCn1nccc1-c1nccnc1CC1CCN(C(C)=O)CC1 | 19.3 |
| COCCN1CCC(c2nc3c([nH]2)CCCNC3=O)CC1 | 44 |
| O=C(O)COCC(=O)NC1CC2(CCCCC2)Oc2ccccc21 (configuration not stated) | 3.91 |
| CC(C)[C@H]1CN(C2Cc3ccccc3C2)C[C@@H]1NS(=O)(=O)N(C)C | 55 |
| CCN1CC2(CC1=O)CN(C(=O)NC(C)C)CCN(C(=O)NC(C)C)C2 | 27.5 |
| O=C(Cc1ccccn1)N1CCN(C(=O)CC2CCCC2)CC1 | 3.73 |
| CCC(Oc1ccccc1)c1nn2c(CN(CC)CC)nnc2s1 (configuration not stated) | -31.7 |

| SMILES | INHIBITION [%] |
| --- | --- |
| CNc1nc(C2CCCN2C(C)=O)nc2c1CN(C1CCCC1)CC2 (configuration not stated) | 67.9 |
| CC(C)C(NC(=O)NCC1CC1)c1nnc2n1CCC2 (configuration not stated) | 43.4 |
| COc1ccc(C(C)NC(=O)Cn2ccc(=O)n(C)c2=O)cc1F (configuration not stated) | -29.8 |
| NC(=O)C1CCN(C(=O)NCCOc2ccc3c(c2)OCO3)C1 (configuration not stated) | -69.3 |
| Cc1nc(C)c(CNCC2CCCn3ccnc32)s1 (configuration not stated) | 28.7 |
| CCNC(=O)CCN1CCC(c2cc(N3CCOCC3)nc(C)n2)CC1 | 38.5 |
| COCC(C)(O)CNC(=O)c1cc(-c2cc(OC)ccc2OC)nn1C (configuration not stated) | -43.5 |
| Cn1cc(S(=O)(=O)N2CCCC2Cn2ccnc2)cn1 (configuration not stated) | 34.4 |
| COc1ccccc1CC(C)CC(=O)O (configuration not stated) | 29.3 |
| CN1CCC(N(Cc2ccco2)S(=O)(=O)c2ccc(Cl)cc2)CC1 | 27.9 |
| O=C1COC2(CCN(c3ccccn3)CC2)CN1Cc1ccccn1 | 16.6 |
| O=C(NC1(c2cccc(F)c2)CCOCC1)c1cc[nH]n1 | 13.5 |
| O=C(CN1CCCC1)N1CCCC(CNS(=O)(=O)Cc2ccccc2)C1 (configuration not stated) | 51.3 |
| CCCN(C)C(=O)c1ccc2c(c1)[nH]c(=O)n2CCOCC | 3.47 |
| CCOCCn1c(=O)[nH]c2cc(C(=O)N(C)CCc3cn[nH]c3)ccc21 | 50.1 |
| CN(C)CC1CN(CCOc2cccc(C#N)c2)CCO1 (configuration not stated) | 41.4 |
| CC(NCc1ccc(Cl)o1)c1nnc2n1CCCC2 (configuration not stated) | 15.1 |
| CS(=O)(=O)NC[C@]12COC[C@H]1CN(C(=O)C1CC(F)(F)C1)C2 | 57.5 |
| CC(CNC(=O)c1cc(Cl)ccc1I)N1CCCC1 (configuration not stated) | 30.5 |
| Cc1cnc(C)c(N2C[C@H]3OC(=O)N(C4CCCC4)[C@H]3C2)n1 | 68.1 |
| CNC(=O)C1Cn2ccnc2C2(CCN(Cc3cccc(C)n3)CC2)O1 (configuration not stated) | 29.6 |
| COCc1ccc(C(=O)N2CCC(c3cc4ncc(C)nc4[nH]3)C2)cc1 (configuration not stated) | 20.8 |

| SMILES | INHIBITION [%] |
| --- | --- |
| O=S(=O)(c1ccccc1)N1CCCN(CCCn2ccnc2)CC1 | 37 |
| CC(=O)Nc1ccc(Oc2cccc(CN3CCCC3)c2)cc1 | 27.9 |
| CN(CCc1ccncc1)Cc1nccn1Cc1ccccc1 | 11.6 |
| NC(=O)c1cccc(OCC(=O)N2CCCC(n3cccn3)C2)c1 (configuration not stated) | 57.5 |
| c1cc(C2CCN(Cc3ccc4c(c3)OCO4)CC2)ccn1 | 19.4 |
| CN(C)CCN(Cc1ccccn1)C(=O)Nc1cccc(F)c1 | 18.9 |
| Cc1cc(N2CCC(O)CC2)nc(C)n1 | 41 |
| O=C(CN1CC(c2nc(C3CC3)no2)C1)N1CCOCC1 | 29.7 |
| COCCO[C@H]1CCN(c2cc(OC)ncn2)[C@H]1Cc1cnn(C)c1 | 76.2 |
| CN(Cc1ccc(O)cc1)C(=O)NC1CCCN(c2ncccn2)C1 (configuration not stated) | 18.9665 |
| CC(C)CC(=O)N1CCC2(CC1)COCCN2Cc1ccc(F)cc1 | 56.7 |
| CN(C)S(=O)(=O)N1CCC[C@]2(C[C@@H](Oc3ccccn3)CO2)C1 | -21.3 |
| O=C1[C@H]2CN(S(=O)(=O)C3CC3)C[C@H]2CN1CC1CC1 | 3.69 |
| CN(C(=O)c1cccc2[nH]ncc12)C1CCN(c2ccccn2)CC1 | 59.7 |
| c1cncc(NCCNC2CCCNC2)c1 (configuration not stated) | 4.95 |
| O=C(O)c1cc2c(nc1-c1ccoc1)CCN(Cc1ccco1)CC2 | 34.6 |
| NC(=O)C(CNC(=O)COCC(F)(F)F)Cc1ccc(F)cc1 (configuration not stated) | 17.4 |
| CC(=O)N[C@@H]1CN(S(=O)(=O)Cc2ccccc2)C[C@H]1C(C)C | 41.6 |
| CC(C)c1cc(NC(=O)CN2CCCC2c2noc(C(C)C)n2)on1 (configuration not stated) | 52.3 |
